Screens from PubChem.
PrPC surface inh = inhibitors of human cell surface prion protein PrPC, primary screen, cell-based, TR-FRET; actives 0.43% (n = 370,000); inhibition, % at 13.8 µM; Major prion protein (Homo sapiens), P04156; TR-FRET read-out; AID 720596, 2013; in the data active = inhibition above about 24%
BJeLR lethal = MLPCN primary cell-based screen for lethality selective to Ras in HRASV12 cells. BJeLR (HRASV12) viability, CellTiter-Glo ATP luminescence, 48 h. inhibition, % (no concentration beside the values). actives 0.17% (n = 300,000); in the data active = inhibition above about 50%
PrP UTR inh = inhibition of PrP 5' UTR reporter expression; cell-based PrP 5' UTR mRNA reporter, plate reader; inhibition, % (test concentration not listed); actives 0.35% (n = 340,000); in the data active = inhibition above about 52%
PfHsp40 yeast = rescue of yeast from PfHsp40 toxicity, primary screen, S. cerevisiae, ATP luminescence; growth rescue, % at 12.5 µM; S. cerevisiae expressing PfHsp40, growth rescue; actives 0.68% (n = 340,000); in the data active = growth rescue above about 28%, passing the limit was not always enough;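 note: yeast W303a lacking pdr1 and pdr3 grown in galactose medium; growth measured after three days at 30 °C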
PriA SSB inh = inhibitors of Klebsiella pneumoniae PriA binding to SSB C-terminal tail, primary screen, biochemical, AlphaScreen | PriA–SSB C-terminal tail interaction (Klebsiella pneumoniae) | AlphaScreen SSBct-PriA binding, biotinylated peptide | inhibition, % at 33 µM | actives 0.6% (n = 430,000) | AID 1272365, 2023; in the data active = inhibition mostly above about 37%, no sharp cut-off; inactive = mostly below about 20%
Yp Topo-I inh = Yersinia pestis topoisomerase I inhibitors, primary screen, biochemical, cleavage product accumulation, plate reader, single point. DNA topoisomerase I (Yersinia pestis CO92). Y. pestis Topo-I cleavage product accumulation. activity, % at 10 µM. actives 0.064% (n = 360,000); in the data active = activity above about 50%, passing the limit was not always enough
Numbers stand for hits; – = inactive; · = not tested or not shown; ! = not confirmed by another sample. In the library only some 1.7% were active in any assay of this set; here they are far more common.

SMILES	PrPC surface inh	BJeLR lethal	PrP UTR inh	PfHsp40 yeast	PriA SSB inh	Yp Topo-I inh
CCOC(=O)c1ccc(NC(=O)C2=Cc3cc(Br)ccc3OC=C2)cc1	·	·	·	·	–	·
Cc1ccc(C)c(C(=O)NCCC(O)c2ccccc2)c1 (stereo not drawn)	·	·	·	·	–	·
CC(=O)OCC1OC(n2cc(F)c(=O)[nH]c2=O)C(OC(C)=O)C1OC(C)=O (stereo not drawn)	–	–	–	–	–	–
O=S(OCCN1CCCC1)C(c1ccccc1)c1ccccc1 (stereo not drawn)	–	·	–	–	–	–
CC(=O)c1c[nH]c(C(=O)NC2CCCCCC2)c1	–	–	–	–	–	–
O=C(Cc1ccccc1)NCCS(=O)(=O)N1CCN(c2cccc(Cl)c2)CC1	–	–	–	–	–	–
O=C(O)/C=C\C(=O)NNC(=O)CSc1nc2ccccc2[nH]1	·	·	·	·	–	·
[O-]c1ccccc1-[n+]1c(-c2ccccc2)cc(-c2ccccc2)cc1-c1ccccc1	–	63	–	–	·	–
CCOC(=O)N1CCN(c2cc(=O)n(-c3ccccc3Cl)c(=O)[nH]2)CC1	–	–	–	–	104.2	–
Cc1cccc(-n2ncc3c(N(CCO)CCO)ncnc32)c1	–	–	–	–	–	–
O=[N+]([O-])c1cnc(Sc2ccncn2)s1	–	61.9	–	–	–	–
Cc1noc(-c2ccn3c(CNC(=O)c4csc(C)n4)nnc3c2)n1	·	·	·	·	–	·
COc1cccc2sc3cc(C#Cc4ccccn4)ccc3c(=O)c12	–	·	–	–	46	–
COc1ccc(S(=O)(=O)N2CCN(c3ccccc3Cl)CC2)c(C)c1C	·	·	·	·	–	·
O=S1(=O)CCC(NS(=O)(=O)/C=C/c2ccccc2)C1 (stereo not drawn)	–	–	–	–	–	–
CCN(C(C)=O)c1cnc(C=NNC(N)=S)c2ccccc12	–	·	–	82	–	–
c1ccc(-c2nnc(-c3ccccn3)nn2)nc1	–	–	–	–	68.1	–
O=C1C(=O)N(CCN2CCOCC2)C(c2ccccn2)C1=C(O)c1ccc(F)cc1 (stereo not drawn)	·	·	·	·	–	·
N#Cc1ccc(-c2c(-c3ccccc3)ncc3cc(F)ccc23)cc1	–	·	–	124.4	–	–
O=C(c1ccco1)c1ccc(CNS(=O)(=O)c2ccc3c(c2)CCO3)s1	·	·	·	·	–	·
COc1cc(OC)c2c(-c3ccccc3)cc(=O)oc2c1C(CCN1CCOCC1)c1ccc(N(C)C)cc1 (stereo not drawn)	–	·	–	–	38.9	–
Cc1cc(C(=O)COC(=O)Cc2n[nH]c(=O)c3ccccc23)c(C)n1-c1cccc(C(F)(F)F)c1	–	–	–	95.6	–	66.9
CC1=C/C(=C(/c2cc(C)c(O)c(Br)c2)c2ccccc2S(=O)(=O)O)C=C(Br)C1=O	–	–	–	–	–	60
Cc1[nH]c2ccccc2c1C=NNc1nc2ccccc2[nH]1	·	·	·	·	41	·
CC1CCCC(=NNc2ccc([N+](=O)[O-])cc2[N+](=O)[O-])C1 (stereo not drawn)	·	·	·	·	58	·
SMILES	PrPC surface inh	BJeLR lethal	PrP UTR inh	PfHsp40 yeast	PriA SSB inh	Yp Topo-I inh
Cc1nc(-c2cccnc2)sc1-c1ccc(SCc2ccc(Br)cc2)nn1	·	·	·	·	–	·
COc1ccc(Nc2c([N+](=O)[O-])ccc3c2=NC2(CCCCC2)N=3)cc1	–	–	–	–	75.9	–
CN(C)c1ccc(C=NNC(=O)C2CC2c2ccccc2)cc1 (stereo not drawn)	·	·	·	·	44.1	·
CC(=O)Nc1ccc(SCC(=O)Nc2ccccc2F)nn1	·	·	·	·	–	·
CCCCNc1c([N+](=O)[O-])cc(C)cc1[N+](=O)[O-]	–	–	–	–	76	–
O=C(Nc1cccnc1)C1CCCN(c2ccc(-c3ccc(Cl)cc3)nn2)C1 (stereo not drawn)	·	·	·	·	–	·
CCOc1ccc(NC(=O)C2CCCN(S(=O)(=O)c3ccc4[nH]c(=O)ccc4c3)C2)cc1 (stereo not drawn)	–	–	–	49	–	–
Cc1nn(-c2ccccc2)c(N2CCCC2)c1C=NNc1ccc(S(N)(=O)=O)cc1[N+](=O)[O-]	·	·	·	·	79.8	·
CCS(=O)(=O)N1CCc2nc(-c3ccccc3)sc2C1	–	–	–	–	91	–
COC1(OC)N=C(N)C2(C#N)C(c3ccccc3)NC(C)=CC12C#N (stereo not drawn)	–	–	–	–	–	–
O=C(Cn1c(=O)oc2ccccc21)N(CCc1cccs1)Cc1ccoc1	·	·	·	·	–	·
O=C(/C=C/c1ccccc1)Nc1scc(-c2ccccc2)c1C(=O)O	–	–	–	51.0	–	–
CC(C)CCNC(=S)Nc1ccc([N+](=O)[O-])cc1	–	–	–	127.6	–	–
NS(=O)(=O)c1ccc(NN=Cc2ccccn2)c([N+](=O)[O-])c1	·	·	·	·	–	·
O=[N+]([O-])c1cccc(/C=N/N2CCN(c3ccccn3)CC2)c1	–	–	–	–	·	–
FC(F)(F)Oc1ccc(NC(=S)Nc2ccc(OC(F)(F)F)cc2)cc1	–	–	–	145.2	–	–
Oc1c(Br)c(Br)c(Br)c(Br)c1Br	·	·	–	31	–	–
CN(CCOc1ccc(Cl)c(Cl)c1)Cc1ccccc1	–	–	–	36	–	–
CC(c1ccccc1)c1nnc(NC(=O)c2ccc3c(c2)OCO3)s1 (stereo not drawn)	–	–	–	–	–	–
Cc1ccc([N+](=O)[O-])cc1NC(=S)NC(=O)c1cccnc1	–	–	–	–	–	–
Nc1nc(C2C(=O)CCCC2=O)cs1	–	–	–	–	57.5	–
COc1ccc(Cc2nc(-c3ccc(NC(=O)c4cccnc4)cc3)no2)cc1	–	90.4	–	–	–	–
C=CCC[C@H](Cc1ccc(F)cc1)C(=O)OC[C@@H](Cc1c[nH]c2ccccc12)NC(=O)[C@@H](CC=C)CC(=O)NCCO	–	·	–	57	–	–
Cc1nc2ccc3nc(NC(=O)c4ccc5c(c4)OCCO5)sc3c2s1	–	–	–	–	–	–
Oc1ccc(Cl)cc1N=Nc1ccccc1	–	–	–	–	–	–
SMILES	PrPC surface inh	BJeLR lethal	PrP UTR inh	PfHsp40 yeast	PriA SSB inh	Yp Topo-I inh
CCc1nc(N)nc(N)c1-c1ccc(N(C)Cc2ccccc2)c([N+](=O)[O-])c1	–	·	–	–	–	–
O=[N+]([O-])c1cc(F)c(N2CCc3ccccc3C2)cc1N1CCCCCC1	·	·	·	·	65.5	·
O=C1C(=O)N(CCN2CCOCC2)C(c2ccccn2)/C1=C(/O)c1ccc(F)cc1 (stereo not drawn)	–	–	–	54.9	·	–
c1ccc(C2=Nc3ccccc3OC2)cc1	–	–	–	50	–	–
O=C(O)CCC1(CCC(=O)O)c2ccccc2-c2ccccc21	–	–	–	–	–	–
O=C(Nc1cnc(N2CCCC2)nc1)Nc1ccc2c(c1)OCCO2	·	·	·	·	–	·
COC(=O)c1ccc2c(c1)C(NC(C)=O)CCc1cc(OC)c(OC)c(OC)c1-2 (stereo not drawn)	–	·	–	–	–	–
O=[N+]([O-])c1ccc2c(c1Nc1ccccc1)=NC1(CCCCC1)N=2	–	–	–	–	–	–
COC(=O)c1ccc(NC(=O)C(=O)NCC(OC)c2ccccc2Cl)cc1 (stereo not drawn)	·	·	·	·	–	·
